# According to PubChem BioAssay (NCI):
# The panel holds about 79,000 compounds, 15% with a hit somewhere; the sample as a whole holds those more often. Unmarked numbers belong to inactive results. Active and inactive are the calls of the source. No stated cut-off is given here; in the data, active means growth inhibition above about 70%; inactive means the rest. Where a SMILES comes first, the peptide text is derived from it. Bridges are numbered along the chain shown (N, C = ends). [ ]: non-standard residue; d: D form. The star is where a group is joined. Cbz = O=C(OCc1ccccc1)*; Aib = CC(C)(N)C(=O)O; OBn = c1ccc(CO*)cc1; βAla = NCCC(=O)O
# Experiments:
# [1] = NCI Yeast Anticancer Drug Screen. Data for the rad50 strain (AID 155);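 further: 0% = growth of vehicle-only cultures of the same strain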; conditions: S. cerevisiae rad50 strain growth inhibition; at 50.0 µM; stronger effect = higher value
# Method in brief: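 Vehicle-treated cultures provide the reference for the growth inhibition reported for compound-exposed, repair-deficient yeast.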
# [2] = NCI Yeast Anticancer Drug Screen. Data for the mec2-1 strain (AID 157); conditions: S. cerevisiae mec2-1 strain, at 50.0 µM, stronger effect = higher value
# Method in brief: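 Growth inhibition is read against vehicle-treated controls after compound exposure of the mec2-1 yeast strain, which is defective in DNA damage repair or cell cycle control.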
# [3] = NCI Yeast Anticancer Drug Screen. Data for the sgs1 mgt1 strain (AID 161);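 further: 0% = growth of cultures given vehicle only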; conditions: S. cerevisiae sgs1 mgt1 strain, at 50.0 µM, stronger effect = higher value
# Method in brief: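 Growth of a repair-deficient yeast mutant was monitored after compound treatment and expressed as inhibition relative to vehicle-treated cultures.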
# [4] = NCI Yeast Anticancer Drug Screen. Data for the cln2 rad14 strain (AID 165);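 further: 0% = growth equal to vehicle treated cultures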; conditions: S. cerevisiae cln2 rad14 strain, at 50.0 µM, stronger effect = higher value
# Method in brief: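 Growth inhibition, relative to vehicle-treated controls, is the read-out. The test organism is a yeast strain with defined genetic alterations, cln2 rad14.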
# [5] = NCI Yeast Anticancer Drug Screen. Data for the bub3 strain (AID 167); conditions: S. cerevisiae bub3 mutant strain, at 50.0 µM, stronger effect = higher value
# Method in brief: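 Mutant yeast screening strain plus compound; vehicle-treated cultures serve as the 0% inhibition reference.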
# [6] = NCI Yeast Anticancer Drug Screen. Data for the mlh1 rad18 strain (AID 175); conditions: S. cerevisiae mlh1 rad18 strain growth inhibition; at 50.0 µM; stronger effect = higher value
# Method in brief: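 Cells of a genetically altered yeast strain, deficient in DNA damage repair, were treated with compound. Their growth was then compared with that of vehicle-treated cultures to give inhibition.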
SMILES,growth inhibition [1] [%],growth inhibition [2],growth inhibition [3],growth inhibition [4] [%],growth inhibition [5],growth inhibition [6]
O=c1cc([O-])[n+](C2OC(CO)C(O)C2O)c2sccn12 (stereo not drawn),10.2,9.2%,16.6%,-0.5,-2.55%,-2.8%
O=C1c2ccccc2C(=O)N1CCS(=O)(=O)CCS(=O)(=O)CCN1C(=O)c2ccccc2C1=O,-0.1,4.95%,-14.9%,-37.5,-0.95%,4.5%
NC(=O)NC=O,10.8,-3.95%,14.7%,1.25,-14.6%,14.3%
COc1ccc2ccccc2c1NC(C)=O,0.2,5.95%,-0.7%,-21.8,-1.6%,-10.5%
CC(C(N)=O)C(=O)c1ccccc1 (stereo not drawn),9.9,-12.4%,-24.3%,-7.15,-21.2%,0.15%
CCCCC1C2C(S(=O)(=O)c3ccccc3)=NOC2C=CN1C(C)=O (stereo not drawn),-6.4,-9%,1.55%,7.55,3.25%,10.3%
Cc1ccc(S(=O)(=O)Nc2ccc(C(=O)Cl)cc2)cc1,4.8,25.4%,23.5%,6.9,27.4%,11.8%
CC(=O)OC1CCC23COC(CC(C)C2C)C3(Cl)C1 (stereo not drawn),-0.7,-4.65%,-3.25%,-8.1,-11.2%,5.05%
CCOC(=O)OCCCc1ccccc1,-8.95,-2.95%,-8.8%,-15.4,-7.55%,-6.8%
CCCCCCC(C)N1C(=O)c2ccccc2C1=O (stereo not drawn),6.25,6.75%,4.75%,-39.1,0.7%,-8.4%
CCOC(CN(Cc1ccccc1)CC(OCC)OCC)OCC,12.7,8.15%,12.9%,5.85,9.8%,-4%
O=C(N[C@H](CO)[C@H](O)c1ccc([N+](=O)[O-])cc1)C(Cl)Cl,25.2,-4.05%,28.9%,9.55,35.6%,10.7%
CC(C)(C)c1cc(C(=O)Nc2cc(Br)c(Br)cc2S(N)(=O)=O)cc(C(C)(C)C)c1O,37,7.8%,31.6%,25,39.8%,37.9%
C/C(=N\NS(=O)(=O)c1ccccc1)c1ccccc1,5.95,3.4%,3.5%,28.6,1.1%,20.5%
Cc1cn(CCCn2cnc3c(N)ncnc32)c(=O)[nH]c1=O,-12.7,-31.6%,-9.55%,-6.6,-31.4%,-2.9%
C/C(Cl)=N\OC(=O)Nc1ccc([N+](=O)[O-])cc1,34.2,80.2% (active),85.8% (active),66.8,87.2% (active),43.4%
CC(C)(C#N)OC(=O)Nc1c(Cl)cccc1Cl,2.4,-23.2%,5.15%,3.6,11.2%,6.5%
CC(=O)[O-].O=S(=O)(Nc1ncccn1)c1ccc(N=Cc2ccccc2O)cc1.O=S(=O)(Nc1ncccn1)c1ccc(N=Cc2ccccc2O)cc1.[Cu+2],-7.4,-21.6%,-17.4%,-8.25,-17.6%,-1.35%
Nc1nc([O-])c([I+]c2ccccc2)c(=O)[nH]1,-17.5,-11.8%,3.7%,-8.5,0.15%,-6.45%

SMILES,growth inhibition [1] [%],growth inhibition [2],growth inhibition [3],growth inhibition [4] [%],growth inhibition [5],growth inhibition [6]
CC1CCCC2(C1)OCC(O)CO2 (stereo not drawn),23.2,-2.2%,8.8%,12.8,7.65%,10.2%
CC(=O)Nc1ccc(/C=C2/C(=O)ON=C2C)cc1,6.75,6.6%,6%,11.8,3.95%,13.4%
c1ccc(-c2ccccc2N=C2N=NN=N2)cc1,-1,-6.9%,2.2%,-16.4,-13.6%,6.55%
CCN(CC)CCOC(=O)Cc1cccc2c(=O)cc(-c3ccc(OC)cc3)oc12,50.4,-9.95%,-12.4%,8.9,-10.2%,-45.4%
Cc1cc2c(C)[nH]nc2c(C(=O)O)c1C,6.85,-5.15%,6.35%,11.1,3.2%,19.4%
CC1(C)NC(=O)C(NC(=O)C(CC(=O)OCc2ccccc2)NC(=O)OCc2ccccc2)CCCCNC(=O)CCNC1=O (stereo not drawn) (Cbz-D(OBn)K[Aib][βAla]; lactam 2-C; configuration not given here),-0.7,-11.6%,-7.95%,20.4,-2.35%,1.3%
CC(=O)C(C)C(C)=O,-2.95,0.7%,1.4%,-21.6,22.6%,-0.85%
CCOC(=O)C1CN2C(=O)CCC2C1=O (stereo not drawn),-5.65,15.2%,8.7%,-5.85,15.4%,4.7%
CCCn1cnc2c(SCC(=O)O)nc(N)nc21,-33.3,-18.9%,-24.4%,-26.1,-22.1%,-8.9%
O=C1c2ccccc2-c2ccc([N+](=O)[O-])cc21,35.6,5.8%,-0.3%,8.65,-1.3%,-2.85%
CN(C)c1ccc(NN=C2SC(=Nc3ccccc3)C(=Nc3ccccc3)S2)cc1,41.5,-17.9%,-10.2%,18.1,25.2%,8.15%
Cc1ccc(S(=O)(=O)c2ccc(C)cc2[N+](=O)[O-])c([N+](=O)[O-])c1,-58.1,-52.1%,-25.4%,-6.2,-19.9%,-44.6%
CN(C)CCCC(O)c1cccc2ccccc12 (stereo not drawn),25.4,-12.6%,10.7%,-4.65,0.8%,24.4%
Cc1ccc(S(=O)(=O)/C(C#N)=C\N2CC(=O)NC2=S)cc1,-20.1,-21.1%,-23.2%,-10.3,-13.9%,-25.6%
Cn1c(=O)sc2ccccc21,19.4,-18.2%,14.3%,15.1,-8.8%,25.6%
N#Cc1c(-c2ccccc2)nc(-c2ccccc2)sc1=S,12.1,-0.7%,42%,4.55,48.1%,73.8% (active)
N/C(=N\O)c1ccccc1,27.1,0.6%,13.7%,15.3,4.35%,23.1%
Nc1c(O)cccc1C(=O)O,-16.2,-9.9%,-4.45%,3.95,5.1%,-28.7%
Cc1cccc(Cl)c1O,29.8,-7.1%,23.6%,-23.8,-7.75%,18.2%
